Measured values taken from PubChem BioAssay (NCATS).
Inconclusive results are not listed. The source made the active and inactive calls. Calls follow the shape of the dose curve; as a rule, active = well fitted curve in the direction sought with a large enough effect; inconclusive = small, poorly fitted or top-dose-only effect, or another doubt; inactive = no such curve, though single readings can be large; an effect the other way counts as inactive or inconclusive.

Assays:
[1] = Quantitative High-Throughput drug screen in 47 multiple myeloma cell lines against the NCATS MIPE library collection: FR4_PLB cell viability assay (AID 1918924; also: nearly all actives have a fitted effect of over 35% in size)
Summary of the method: (§1)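 Relative luminescence from CellTiter-Glo served as the viability signal, referenced to DMSO-treated (100%) and cell-free medium (0%) controls. Treatment lasted 48 hours at 37C with 500 cells per well.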

[2] = Quantitative High-Throughput drug screen in 47 multiple myeloma cell lines against the NCATS MIPE library collection: Delta47_JCRB cell viability assay (AID 1918925; also: nearly all actives have a fitted effect of over 45% in size)
Summary of the method: as §1

[3] = Quantitative High-Throughput drug screen in 47 multiple myeloma cell lines against the NCATS MIPE library collection: EJM_DSMZ cell viability assay (AID 1918926; also: nearly all actives have a fitted effect of over 30% in size)
Summary of the method: as §1

[4] = Quantitative High-Throughput drug screen in 47 multiple myeloma cell lines against the NCATS MIPE library collection: AMO1_DSMZ cell viability assay (AID 1918927; also: nearly all actives have a fitted effect of over 30% in size)
Summary of the method: as §1

[5] = Quantitative High-Throughput drug screen in 47 multiple myeloma cell lines against the NCATS MIPE library collection: ARP1_JJKsccF8 cell viability assay (AID 1918928; also: nearly all actives have a fitted effect of over 40% in size)
Summary of the method: (§2)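 Cell viability inhibition in this qHTS is measured via ATP content (CellTiter-Glo) after 48 h drug exposure at 37 °C. Wells hold 500 cells; DMSO-treated wells define 100% and medium-only wells 0%.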

[6] = Quantitative High-Throughput drug screen in 47 multiple myeloma cell lines against the NCATS MIPE library collection: ARD_JJKsccE7 cell viability assay (AID 1918929)
Summary of the method: as §1

[7] = Quantitative High-Throughput drug screen in 47 multiple myeloma cell lines against the NCATS MIPE library collection: Karpas620_DSMZ cell viability assay (AID 1918959); also: nearly all actives have a fitted effect of over 30% in size
Summary of the method: as §1

[8] = Quantitative High-Throughput drug screen in 47 multiple myeloma cell lines against the NCATS MIPE library collection: KMM1_JCRB cell viability assay (AID 1918960); also: nearly all actives have a fitted effect of over 30% in size
Summary of the method: as §2

[9] = Quantitative High-Throughput drug screen in 47 multiple myeloma cell lines against the NCATS MIPE library collection: KHM11_PLB cell viability assay (AID 1918962); also: nearly all actives have a fitted effect of over 35% in size
Summary of the method: as §1

[10] = Quantitative High-Throughput drug screen in 47 multiple myeloma cell lines against the NCATS MIPE library collection: JIM3_ECACC cell viability assay (AID 1918963; also: nearly all actives have a fitted effect of over 35% in size)
Summary of the method: as §1

[11] = Quantitative High-Throughput drug screen in 47 multiple myeloma cell lines against the NCATS MIPE library collection: JIM1_ECACC cell viability assay (AID 1918964)
Summary of the method: as §1

[12] = Quantitative High-Throughput drug screen in 47 multiple myeloma cell lines against the NCATS MIPE library collection: H1112_PLB cell viability assay (AID 1918967; also: nearly all actives have a fitted effect of over 30% in size)
Summary of the method: as §1

[13] = Quantitative High-Throughput drug screen in 47 multiple myeloma cell lines against the NCATS MIPE library collection: Karpas25_ECACC cell viability assay (AID 1918968; also: nearly all actives have a fitted effect of over 35% in size)
Summary of the method: as §1

[14] = Quantitative High-Throughput drug screen in 47 multiple myeloma cell lines against the NCATS MIPE library collection: KMS27_JCRB cell viability assay (AID 1918970); settings: KMS27 myeloma cells, CellTiter-Glo ATP viability, 48 h; viability (% of DMSO): at 45.8 µM (top of the series); also: nearly all actives have a fitted effect of over 30% in size
Summary of the method: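 KMS27_JCRB myeloma cells, 500 per well, exposed 48 h at 37 C, 5% CO2 to MIPE 4.0 compounds. Viability from ATP by CellTiter-Glo luminescence, normalized to DMSO (100%) and medium-only (0%) wells.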

[15] = Quantitative High-Throughput drug screen in 47 multiple myeloma cell lines against the NCATS MIPE library collection: KMS12BM_JCRB cell viability assay (AID 1918971); also: nearly all actives have a fitted effect of over 35% in size
Summary of the method: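 CellTiter-Glo luminescence (ATP) after 48 h compound exposure, 37C/5% CO2; 500 cells/well; MIPE 4.0 approved/investigational drugs pinned in; DMSO = 100%, media only = 0% viability.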

[16] = Quantitative High-Throughput drug screen in 47 multiple myeloma cell lines against the NCATS MIPE library collection: KMS12PE_JCRB cell viability assay (AID 1918972); also: nearly all actives have a fitted effect of over 30% in size
Summary of the method: as §1

[17] = Quantitative High-Throughput drug screen in 47 multiple myeloma cell lines against the NCATS MIPE library collection: Karpas417_ECACC cell viability assay (AID 1918961); settings: Karpas417 myeloma viability, CellTiter-Glo ATP luminescence, 48 h; viability (% of DMSO): at 45.8 µM (top of the series)
Summary of the method: as §1

[18] = Quantitative High-Throughput drug screen in 47 multiple myeloma cell lines against the NCATS MIPE library collection: JJN3_DSMZ cell viability assay (AID 1918966; also: nearly all actives have a fitted effect of over 50% in size)
Summary of the method: as §1

[19] = Quantitative High-Throughput drug screen in 47 multiple myeloma cell lines against the NCATS MIPE library collection: INA6_PLB cell viability assay (AID 1918965; also: nearly all actives have a fitted effect of over 55% in size)
Summary of the method: as §1

[20] = Quantitative High-Throughput drug screen in 47 multiple myeloma cell lines against the NCATS MIPE library collection: KMS20_JCRB cell viability assay (AID 1918973); also: nearly all actives have a fitted effect of over 45% in size
Summary of the method: as §1

Measured: Potency
Potency is read from the fitted curve at half-maximal effect.

N[C@@H](CC(=O)N1CCn2c(nnc2C(F)(F)F)C1)Cc1cc(F)c(F)cc1F
not listed: [17] | [18] | [19] | [20]
inactive: all other assays above

CN(C)CCOc1ccc(-c2nc(-c3ccc4c(c3)CCC4=NO)c(-c3ccncc3)[nH]2)cc1
active: [1] 18.7 µM | [2] 14.8 µM | [3] 23.5 µM | [4] 18.7 µM | [5] 16.6 µM | [6] 23.5 µM | [7] 11.8 µM | [8] 14.8 µM | [17] 9.35 µM | [9] 1.32 µM | [10] 23.5 µM | [11] 18.7 µM | [18] 16.6 µM | [12] 23.5 µM | [13] 14.8 µM | [14] 6.62 µM | [16] 10.5 µM

C[C@]12CCC3=C4CCC(=O)C=C4CC[C@@H]3[C@H]1CC[C@@]2(O)CC#N
inactive: [1] | [2] | [3] | [5] | [9] | [10] | [12] | [14]

O=C(O)C1=CC(O)C(O)[C@H](O)C1 (some centres undefined)
not listed: [5] | [6] | [11] | [17] | [18] | [20]
inactive: all other assays above

O=C(O)C1=NC(C(=O)O)CC(C=CN2c3cc(O)c(OC4OC(CO)C(O)C(O)C4O)cc3CC2C(=O)O)=C1 (centres undefined)
not listed: [4] | [5] | [6] | [9] | [15] | [18] | [20]
inactive: all other assays above

CC(C)(OCc1nn(Cc2ccccc2)c2ccccc12)C(=O)O
inactive: [1] | [2] | [5] | [7] | [8] | [19] | [14] | [16]
active: [3] 9.35 µM | [15] 0.418 µM

CC[C@H]1OC(=O)[C@H](C)[C@@H](O[C@H]2C[C@@](C)(OC)[C@@H](O)[C@H](C)O2)[C@H](C)[C@@H](O[C@@H]2O[C@H](C)C[C@H](N(C)C)[C@H]2O)[C@](C)(O)C[C@H](C)C(=NOCOCCOC)[C@H](C)[C@@H](O)[C@]1(C)O
active: [18] 13.2 µM
not listed: [4] | [6] | [15] | [17] | [19] | [20]
inactive: all other assays above

O=C1CN2Cc3c(ccc(Cl)c3Cl)N=C2N1
active: [2] 29.6 µM | [13] 26.4 µM | [14] 0.296 µM | [15] 23.5 µM
inactive: [1] | [3] | [4] | [6] | [7] | [8] | [11] | [16] | [20]

COc1cc2nccc(Oc3ccc(NC(=O)Nc4cc(C)on4)c(Cl)c3)c2cc1OC
active: [1] 20.9 µM | [2] 18.7 µM | [3] 13.2 µM | [4] 4.18 µM | [6] 6.62 µM | [8] 3.72 µM | [19] 23.5 µM | [18] 26.4 µM | [13] 20.9 µM | [15] 23.5 µM
inactive: [14]

COc1cc(F)c(C(C)C)cc1-c1ccc(C(F)(F)F)cc1CN1C(=O)O[C@H](c2cc(C(F)(F)F)cc(C(F)(F)F)c2)[C@@H]1C
active: [15] 3.32 µM
not listed: [5] | [6] | [9] | [17] | [18] | [19] | [20]
inactive: all other assays above

CN[C@H]1[C@@H](O[C@@H]2[C@H](O[C@@H]3[C@@H](O)[C@@H](O)[C@@H](N=C(N)N)[C@@H](O)[C@@H]3N=C(N)N)O[C@H](C)[C@@]2(O)C=O)O[C@@H](CO)[C@@H](O)[C@H]1O
not listed: [4] | [6] | [9] | [17] | [18] | [19] | [20]
inactive: all other assays above

CCC(=C(c1ccc(O)cc1)c1ccc(OCCNC)cc1)c1ccccc1
active: [1] 26.4 µM | [2] 5.9 µM | [3] 23.5 µM | [4] 20.9 µM | [7] 26.4 µM | [10] 20.9 µM | [18] 18.7 µM | [12] 23.5 µM | [13] 18.7 µM | [15] 29.6 µM | [16] 23.5 µM | [20] 5.9 µM
